Only a selection was taken, and hits are over-represented in it overall.
ERK AVP inh = vasopressin-driven ERK pathway inhibition; HEK293-V1b, vasopressin-stimulated pERK AlphaScreen; Potency, µM (titrated, usually from 57.5 µM), actives largely listed as inhibitors; hit rate 0.99% among 72,000; also: nearly all actives have a fitted effect of over 55% in size
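HEK293 cells stably expressing V1b receptor, seeded overnight in 1% FBS, were treated with compounds for 30 min at 37C, then stimulated 5 min with 25 nM vasopressin; phospho-ERK read by AlphaScreen SureFire after lysis.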
Imprint erasure = genomic imprint erasure induction; mouse ES Peg3-LacZ reporter, beta-gal luminescence, 40 h; Potency, µM (titrated, usually from 60.7 µM), most hits filed as activators; hit rate 0.02% among 110,000; AID 1948
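Each well holds 300 Peg3LacZ-Neo (maternal) female ES cells incubated 40 h at 37C, 5% CO2. LacZ is measured by BetaGlo luminescence, with AC50 and maximum efficacy derived from dose-response curves.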
IkB sig inh = IkB pathway inhibition in ABC-DLBCL cells. ABC-DLBCL IkBa-CBG/CBR dual luciferase ratio, 4 h; response scale: scaled: untreated 0%, proteasome inhibitor 100%. Potency, µM (doses to about 57.1 µM). hit rate 0.04% among 110,000. AID 445; active = well fitted curve in the direction sought with a large enough effect in the signal ratio, not every such curve was filed as active; inconclusive = small, poorly fitted or top-dose-only effect, or a change in a side signal; the % refers to the signal ratio;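 also: the direction sought is a rising ratio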
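Curves were fitted separately to fusion (green), unfused (red) and ratio luminescence, then classed by r2, magnitude and activity. Cells: OCI-Ly3, 4 h compound plus doxycycline at 37C; 10 uM MG-132 defined full response.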
CRE-bla Fsk = CRE-bla signaling modulation under forskolin stimulation. Potency, µM (highest dose often 38.2 µM), most hits filed as activators. hit rate 2.5% among 71,000. CHO CRE-bla reporter (cAMP response element driving beta-lactamase), forskolin EC10, beta-lactamase ratio; active = well fitted activation curve with a large enough effect in the signal ratio, with a control signal flat, not every such curve was filed as active; inconclusive = small, poorly fitted or top-dose-only effect, or effect the other way, or a change in a side signal; the % refers to the signal ratio
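qHTS titration format; CRE-bla CHO reporter; stimulus EC10 NKH 477, a water-soluble forskolin. Read: CCF4 460/530 nm ratio. Potency expressed as AC50 for activators or inhibitors.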
Hits are given with their value; i = inactive; ? = inconclusive; nt = not tested or not shown; ! = a repeat was not active; [ ] = dose if it differs, or a comment. Unless noted, calls follow the shape of the dose curve; as a rule, active = well fitted curve in the direction sought with a large enough effect; inconclusive = small, poorly fitted or top-dose-only effect, or another doubt; inactive = no such curve, though single readings can be large; an effect the other way counts as inactive or inconclusive.

SMILES	ERK AVP inh	Imprint erasure	IkB sig inh	CRE-bla Fsk
C/C=C(\C)C(=O)O[C@@H]1C(C)=C2[C@H]([C@@H]1OC(=O)CCCCCCC)[C@@](C)(OC(C)=O)C[C@@H](OC(=O)CCC)[C@@]1(O)[C@H]2OC(=O)[C@]1(C)O	i	nt	4µM	?
CC[C@H]1CN2CC[C@@H]1C[C@@H]2[C@H](O)c1ccnc2ccccc12	nt	nt	i[11.4 µM]	?
CC(C)N[C@@H](C)Cc1ccc(I)cc1	i	nt	i	i
Cc1cccc(-n2c(/C=C/c3ccccc3O)nc3ccccc3c2=O)c1	nt	i[10.9 µM]	?	nt
CCOC(=O)c1ncn2c1[C@H]1CCCN1C(=O)c1cc(OC)ccc1-2	?	i	i	13µM!
CCCCn1c(O)c(C=NC2CC3CCC2(C)C3(C)C)c(=O)[nH]c1=O (stereo not drawn)	i	i	i	13µM
CC[C@H](CO)NC(=O)[C@@H]1C=C2c3cccc4c3c(cn4C)C[C@@H]2N(C)C1	i	nt	i	i
O=C1C[C@H]2OCCC=C3CN4CC[C@@]56c7ccccc7N1[C@@H]5[C@H]2[C@H]3C[C@@H]46	nt	nt	i[11.4 µM]	i
CCCCn1c(N)c(C(=O)NCCN2CCOCC2)c2nc3ccccc3nc21	i	i	?	10µM
C=C(C)[C@@H]1CN[C@H](C(=O)O)[C@H]1CC(=O)O	nt	nt	i	i
CN(C)C(=S)SC(=S)N(C)C	nt	i	nt	nt
COC(=O)Nc1cccc(OC(=O)Nc2cccc(C)c2)c1	32µM	i	i	?
O=C1C2CC=CCC2C(=O)N1SC(Cl)(Cl)Cl (stereo not drawn)	16µM	i	?	?
COCCNC(=O)c1c(NC(=O)c2ccco2)n(Cc2ccccc2)c2nc3ccccc3nc12	i	i	i	2µM
Cn1nc(-c2ccc(OCC(=O)N3CCN(Cc4ccccc4)CC3)cc2)c2ccccc2c1=O	32µM	i	?	0.016µM
Cc1cc2c(C(C)C)c(O)c(O)c(C=O)c2c(O)c1-c1c(C)cc2c(C(C)C)c(O)c(O)c(C=O)c2c1O	25µM!	i	?	?
CCOC(=O)c1ncn2c1CN(C)C(=O)c1cc(N=[N+]=[N-])ccc1-2	i	i	nt	nt
Nc1nc2c(ncn2[C@@H]2O[C@H](CO)[C@@H](O)[C@@H]2O)c(=[SH+])[nH]1.O=[N+]([O-])c1ccc(O)[c]([Hg])c1	nt	i[10.9 µM]	nt	nt
CCCCCCCCCc1ccc(O)cc1	i	i	i	5µM
CCCCCc1cc(O)cc(O)c1	i	i	i	i
O=c1ccc2cc(O[C@@H]3O[C@@H](CO)[C@@H](O)[C@@H](O)[C@H]3O)c(O)cc2o1	nt	nt	i[11.4 µM]	?
COC(=O)[C@@H]1C[C@@H]1[C@@H](NP(=O)(c1ccccc1)c1ccccc1)c1ccccc1	nt	nt	nt	i
CN(C)C(=S)SSC(=S)N(C)C	?	i	6.3µM	?
CN1Cc2c(ccc3c2OCO3)[C@@H]2[C@@H](O)Cc3cc4c(cc3[C@@H]21)OCO4	i	i	?	3.2µM!
Cc1c2ccncc2c(C)c2c1[nH]c1ccccc12	i	i	?	16µM!
SMILES	ERK AVP inh	Imprint erasure	IkB sig inh	CRE-bla Fsk
CCC(C)NC(=O)c1c(N)n(CCCOC)c2nc3ccccc3nc12 (stereo not drawn)	i	i	?	?
CN(c1ccccc1)S(=O)(=O)c1cccc(C(=O)N2CCN(c3ccccn3)CC2)c1	25µM	i	?	i
C=C1C/C(=C\C)C(=O)O[C@@H]2CCN3CC=C(COC(=O)[C@]1(C)O)[C@H]23	nt	nt	i[11.4 µM]	i
Nc1ccccc1O.O.O=C(O)[C@H]1[O][Sb][O][C@H]1C(=O)O	i[11.5 µM]	0.32µM	?	i[7.6 µM]
C[C@@H]1CC[C@@]2(OC1)O[C@H]1[C@@H](O)[C@H]3[C@@H]4CC[C@H]5C[C@@H](O[C@@H]6O[C@H](CO)[C@H](O[C@@H]7O[C@H](CO)[C@@H](O)[C@H](O[C@@H]8OC[C@@H](O)[C@H](O)[C@H]8O)[C@H]7O[C@@H]7O[C@H](CO)[C@@H](O)[C@H](O[C@@H]8O[C@H](CO)[C@@H](O)[C@H](O)[C@H]8O)[C@H]7O)[C@H](O)[C@H]6O)[C@H](O)C[C@]5(C)[C@H]4CC[C@]3(C)[C@H]1[C@@H]2C	32µM	i	?	?
COC1=C(C)C(=O)c2c(c(COC(N)=O)c3n2C[C@@H]2[C@@H]3N2C)C1=O (stereo partly drawn)	i[11.5 µM]	i[10.9 µM]	3.2µM	0.2µM
Nc1c(C(=O)NCCN2CCOCC2)c2nc3ccccc3nc2n1Cc1ccco1	16µM	i	i	?
O=C(O)c1cc[c]([Hg][S]c2ncnc3nc[nH]c23)cc1	i[11.5 µM]	i[10.9 µM]	i[11.4 µM]	i[7.6 µM]
C=C[C@@H]1CN2CC[C@@H]1C[C@H]2[C@H](O)c1ccnc2ccccc12	nt	nt	i[11.4 µM]	i
CCCCn1c(O)c(C(CC)=NCCCN(C)C)c(=O)[nH]c1=O	i	i	i	i
CCC(=Nc1ccc(OC)cc1OC)c1c(O)[nH]c(=O)[nH]c1=O	i	i	i	13µM
COc1ccc(CCNC(=O)c2c(N)n(CCN3CCOCC3)c3nc4ccccc4nc23)cc1	i	i	i	6.3µM
CC(C)C[C@H]1C(=O)N2CCC[C@@H]2[C@]2(O)O[C@](NC(=O)[C@H]3C=C4c5cccc6[nH]cc(c56)C[C@H]4N(C)C3)(C(C)C)C(=O)N12	nt	nt	i[11.4 µM]	?
CC(C)CCNC(=O)c1c(N)n(CC2CCCO2)c2nc3ccccc3nc12 (stereo not drawn)	i	i	i	?
Nc1c(C(=O)NCCc2ccccc2)c2nc3ccccc3nc2n1CCN1CCOCC1	i	i	?	?
Cc1cccc(N2CCc3c2nc2ccccc2c3N)c1	25µM!	i	?	i

Assay outcomes deposited in PubChem by National Center for Advancing Translational Sciences (NCATS).
